In the library only some 6.2% were active in any assay of this set; here they are far more common.
Gal4-VP16 FLuc = VP16 counterscreen qHTS for inhibitors of ROR gamma transcriptional activity | Drosophila S2 Gal4-VP16 UAS-luciferase, luminescence, 20 h | Potency, µM (titrated, usually from 53.6 µM), without a hit: top-dose activity, negative = inhibition, usual class: inhibitors | actives 3.5% (n = 310,000);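 note: Gal4-VP16 expression switched on by copper sulfate through the metallothionein promoter; nearly all actives have a fitted effect of over 50% in size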
RORg inh = qHTS for inhibitors of ROR gamma transcriptional activity. actives 5.4% (n = 310,000). Drosophila S2 Gal4-RORgamma UAS-luciferase reporter, 20 h. Potency, µM (titrated, usually from 53.6 µM), for inactives: at the top dose activity change, negative = inhibition, most hits filed as inhibitors; note: nearly all actives have a fitted effect of over 60% in size
Target sequence (P51450 whole entry, looked up, the tested form may be a part): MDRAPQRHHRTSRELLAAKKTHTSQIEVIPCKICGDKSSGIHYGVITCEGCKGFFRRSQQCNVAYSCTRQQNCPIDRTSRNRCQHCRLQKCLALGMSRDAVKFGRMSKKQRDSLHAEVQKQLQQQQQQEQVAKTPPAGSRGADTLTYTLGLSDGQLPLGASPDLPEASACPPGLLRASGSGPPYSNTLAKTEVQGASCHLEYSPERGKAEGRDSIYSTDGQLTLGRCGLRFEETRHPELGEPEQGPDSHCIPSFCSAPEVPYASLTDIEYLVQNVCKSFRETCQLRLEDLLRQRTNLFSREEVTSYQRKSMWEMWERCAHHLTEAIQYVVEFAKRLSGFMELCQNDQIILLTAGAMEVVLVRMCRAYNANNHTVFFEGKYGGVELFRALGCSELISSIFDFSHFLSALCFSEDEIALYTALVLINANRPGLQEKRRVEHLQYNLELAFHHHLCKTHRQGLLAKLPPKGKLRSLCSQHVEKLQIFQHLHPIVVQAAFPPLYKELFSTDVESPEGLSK
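Stably transfected Drosophila Schneider cells are the test system, with ROR gamma fused to Gal4 and luciferase under UAS control; luminescence is read after 20 hr of 700 uM copper sulfate induction at ambient temperature.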
Luc counter = Counterscreen for Luciferase (Kinase-Glo TM) Inhibition | Kinase-Glo luciferase, ATP luminescence, 8 min | Potency, µM (doses to about 38.3 µM), for the others: at the highest dose activity change, negative = inhibition, actives largely listed as inhibitors | actives 0.28% (n = 200,000) | AID 1379, 2008 | Luciferin 4-monooxygenase (Photuris pensylvanica), Q27757; note: nearly all actives have a fitted effect of over 60% in size
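Luminescence was the read-out, taken after 8-minute incubation at ambient temperature. Luciferase turned over luciferin with 10 uM ATP in imidazole pH 7.2 buffer containing KCl, MgCl2, Tween 20 and BSA.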
* marks the source's active call; other numbers are inactive results; ? = inconclusive; / = no result given; [ ] = another dose, or the depositor's remark. Calls come from the whole dose curve; as a rule, active = well fitted curve in the direction sought with a large enough effect; inconclusive = small, poorly fitted or top-dose-only effect, or another doubt; inactive = no such curve, though single readings can be large; an effect the other way counts as inactive or inconclusive. % is set by controls: 0 for no effect and ±100 for the full control effect; potency is the fitted concentration of half-maximal effect.

SMILES	Gal4-VP16 FLuc	RORg inh	Luc counter
CCOc1cccc(C(=O)NC(=S)Nc2ccccc2)c1	?	4.5µM*	1%
OCCNC(=S)Nc1ccc(Oc2ccccc2)cc1	21%	-26%	1%
NC(=O)COC(=O)c1ccccc1OCc1ccccc1Cl	11%	9%	1%
Cc1cc(NCCCN2CCOCC2)n2ncc(-c3ccccc3)c2n1	0%	-25%	5%
c1ccc(-c2csc(N3CCN(c4ccccn4)CC3)n2)cc1	?	26%	1%
CN(N=O)C(=O)N[C@H]1C(O)C(O)C(CO)O[C@@H]1O (some centres not stated)	-2%	-1%	-5%
COc1ccc(C(=O)Oc2c(OC)cc(C(=S)N3CCOCC3)cc2OC)cc1	0%	36%	/
Cn1c(C2CCCN2C(=O)OC(C)(C)C)n[nH]c1=S (configuration not stated)	4%	-15%	0%
Cc1ccc(-c2c(C(=O)N/N=C/c3cccs3)nnn2-c2nonc2N)cc1	5.6µM*	7.1µM*	/
O=C(/C=C\c1ccc2c(c1)OCO2)NC1(C(=O)Nc2ccc3c(c2)OCO3)CCCCC1	-2%	3%	-3%
CCS(=O)(=O)Nc1ccc(C2=NN(C(=O)c3ccco3)C(c3ccc(C)cc3)C2)cc1 (configuration not stated)	18µM*	-21%	4%
O=c1c2oc3ccccc3c2[nH]c(=S)n1-c1ccccc1	5µM*	?	5%
CC1(C)CC(=O)C(N=Nc2cc(Cl)c(Cl)c(Cl)c2)=C(O)C1	?	26%	-2%
CC(C)(C)C1=CC(=O)C(=O)C(C(C)(C)C)=C1	13µM*	10µM*	-3%
CCn1cc(C(=O)O)c(=O)c2cnc(N3CCN(C(=S)NC(=O)c4ccc(Br)cc4)CC3)nc21	-10%	0.56µM*	/
CCOCCCNC(=O)C1CCCN(S(=O)(=O)c2ccc(-n3cnnn3)cc2)C1 (configuration not stated)	1%	-1%	/
CCN(CC)S(=O)(=O)c1ccc(Br)c(OC)c1	-5%	-24%	1%
O=C(CCSc1ccccc1)Nc1nnc(-c2ccccc2)o1	11µM*	10µM*	-1%
COc1ccc(N2CCN(C(=S)Nc3cc(C)ccc3C)CC2)cc1	-18%	2µM*	4%
CC(=O)N1c2ccc(S(=O)(=O)N3CCCC3C(=O)NCc3ccccc3Cl)cc2CC1C (configuration not stated)	-5%	6.3µM*	/
O=C(N/N=C/c1cc2c3c(c1O)CCCN3CCC2)c1ccccc1O	20µM*	?	-1%
CCc1nc2c(c(=O)[nH]1)C1(CCCC1)Cc1ccccc1-2	-6%	17%	1%
Cc1c(C(=O)O)nc(/C=C\C(=O)O)[nH]c1=O	/	/	-3%[7.66 µM]
Oc1ccc(N=Nc2ccc3c(c2)OCCO3)c2cccnc12	-22%	0%	-13%
CCCS(=O)(=O)N1CCCC(C(=O)NCCCN2CCN(c3ccc(F)cc3)CC2)C1 (configuration not stated)	-11%	38%	-2%
SMILES	Gal4-VP16 FLuc	RORg inh	Luc counter
CCOc1ccccc1NC(=O)NCc1ccc2c(c1)OCO2	1%	6%	/
Cc1ccc(Cn2c(SCC(=O)N3CC(=O)Nc4ccccc43)nc3ccccc3c2=O)cc1	?	1.6µM*	/
O=[N+]([O-])c1cccc(-c2cn3ccccc3n2)c1	3%	22%	-5%
Cc1ccc(Nc2nnc(SCC(=O)Nc3cccnc3Cl)s2)cc1C	-26%	-41%	-10%
Cc1cc2ncn(CS(C)(=O)=O)c2cc1C	-3%	-1%	-5%
Cc1ccccc1C(=O)NNC(=S)NC(=O)c1cccnc1	?	11µM*	3%
COc1cc(N=c2c([N+](=O)[O-])nn(-c3ccc4c(c3)OCCO4)n2O)cc(OC)c1	-18%	15%	0%
S=c1[nH]c2ccccc2s1	10µM*	7.9µM*	2%[39.9 µM]
CCC(COC(=O)Nc1ccccc1)NC(=O)OC(C)C (configuration not stated)	-5%	13%	-6%
O=c1cc(N2CCCC2)c2ccccc2o1	-16%	-4%	1%
CCC(=O)Nc1c(C)cc(C)cc1Cl	-25%	-3%	-3%
COc1ccc(-n2c(CNC(=O)COc3ccc(Cl)cc3Cl)n[nH]c2=S)cc1	-4%	10µM*	-2%
COC(=O)c1ccccc1NC(=S)NC(=O)COc1ccccc1	11µM*	5.6µM*	8%
COc1cccc(CN(CC(=O)NCc2ccc(F)cc2)C(=O)c2ccco2)c1	2%	0%	/
Cc1noc(C)c1COc1ccc(C(=O)OCC(=O)NC2CCCCC2C)cc1 (configuration not stated)	-2%	31%	/
COc1ccc(-c2cc(C(=O)O)c3ccccc3n2)c(OC)c1	-3%	-12%	4%
CCCCC#Cc1cncc(C(=O)NN)c1	7.9µM*	7.9µM*	/
O=C(COc1cccc(-n2cnnn2)c1)Nc1ccc([N+](=O)[O-])cc1	-1%	10%	/
O=C(CSc1ncnc2nc[nH]c12)Nc1nnc(SCc2ccc(Cl)c(Cl)c2)s1	-3%	-42%	3%
Cc1ccc(SCc2nnc(NC(=O)c3ccccc3)s2)cc1	11%	-5%	2%
CCOC(=O)CSc1nc(-c2ccccn2)ncc1OC	-6%	?	-2%
O=C1C=C(N2CCOCC2)C2(CCCCC2)O1	-27%	11µM*	-5%
CC(=O)OCC1OC(C#Cc2ccccc2)C=CC1O (configuration not stated)	3%[10 µM]	6%[10 µM]	/
O=C(OCC(=O)N1CCCC1=O)C1CCN(S(=O)(=O)c2c(Cl)cccc2Cl)CC1	?	-6%	/
Oc1ccccc1/C=N/n1c(COc2ccccc2)n[nH]c1=S	-29%	11µM*	/
SMILES	Gal4-VP16 FLuc	RORg inh	Luc counter
Cc1cccc(NC(=S)NCCC(C)C)c1	?	-10%	3%
CC1=NN(c2ccccc2)C(=O)/C1=C\c1sccc1C	3%	?	/
COc1cc2c(cc1OC)CN(CC(=O)Nc1ccc(C)c(C)c1)CC2	-4%	24%	/
CSc1nc(-c2ccco2)cc(-c2ccccc2)c1C#N	?	16µM*	-1%
Cc1ccccc1OCC(=O)NC(=S)Nc1cccc2cc(O)ccc12	?	-58%	/
COCc1cc(=O)[nH]c(-c2ccccc2OC(F)(F)F)n1	3%	2%	/
CCc1nc2n(n1)C(O)c1cc([N+](=O)[O-])ccc1S2 (configuration not stated)	-3%	1%	/
COCCCNC(=S)NC1CCCCC1	?	11µM*	1%
COc1cccc(Cn2c(=O)c(C)nc3cnc(N4CCNCC4)nc32)c1	-9%	-34%	-2%

Screening results deposited in PubChem BioAssay by National Center for Advancing Translational Sciences (NCATS).
